Results on 22 molecules are retold here after PubChem BioAssay (Tox21).

SMILES strings stand for the structures. Values without a mark were called inactive. Inconclusive results are not listed. Active and inactive are the calls of the source. Unless noted, the call rests on the fitted dose curve; in most records, active means well fitted curve in the direction sought with a large enough effect in the repeat runs; inconclusive means weak or mixed curves; inactive means no such curve, though single readings can be large; an effect the other way counts as inactive or inconclusive.

The nature of test [1]: qHTS assay to identify small molecule antagonists of the estrogen receptor alpha (ER-alpha) signaling pathway using the BG1 cell line in the presence of 0.1 nM 17-beta-estradiol - cell viability counter screen (AID 1259241). Further: nearly all actives have a fitted effect of over 40% in size. Further: potency means the concentration at half of the fitted maximal effect. The method, boiled down:
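In this screen, hormone-deprived VM7Luc4E2 cells were seeded at 4,000 per well, dosed with compound and 0.1 nM estradiol final, and incubated 22 hr at 37C and 5% CO2; fluorogenic live-cell protease signal reported viability.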
(Quantitative high-throughput screening tests each substance at several concentrations.)

Test [2] is described as follows: qHTS assay to identify small molecule antagonists of the androgen receptor (AR) signaling pathway using the MDA cell line in the presence of 0.5 nM R1881 - cell viability counter screen (AID 1259242). Further: nearly all actives have a fitted effect of over 45% in size. Further: potency means the concentration at half of the fitted maximal effect. The method, boiled down: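 Counter screen for cytotoxicity run in the same wells as the AR antagonist reporter screen: MDA-kb2 cells were treated 16 hr with test compounds and 0.5 nM R1881, then live-cell protease activity was measured by fluorescence.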

Test [3] concerns the target Estrogen receptor (Homo sapiens) (UniProt P03372). The test can be described thus: qHTS assay to identify small molecule antagonists of the estrogen receptor alpha (ER-alpha) signaling pathway using the BG1 cell line in the presence of 0.1 nM 17-beta-estradiol (AID 1259244). Further: nearly all actives have a fitted effect of over 50% in size. Further: potency means the concentration at half of the fitted maximal effect. The method, boiled down:
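Cells: VM7Luc4E2, endogenous ER-alpha, 4x ERE-luc stable. Pre-culture 5 d, phenol red-free, charcoal-stripped FBS. Plated 24 h, compound + E2 0.1 nM final, 22 h 37C/5% CO2. Readout ONE-Glo luminescence.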

Test [4] in a line: qHTS assay to identify small molecule HDAC inhibitors (AID 1259364). Further: nearly all actives have a fitted effect of over 45% in size. Further: potency means the concentration at half of the fitted maximal effect. On activity change, negative = inhibition: top concentration of the series differs between compounds. The method, boiled down: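 Luminescence from a cell-permeant luminogenic class I/II HDAC substrate reports endogenous deacetylase activity in intact HCT-116 cells treated with compounds for 2 h.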
Test [5] can be described thus: qHTS assay to identify small molecule agonists of the sonic hedgehog signaling (Shh) pathway - cell viability counter screen (AID 1259366). Further: nearly all actives have a fitted effect of over 50% in size. Further: potency means the concentration at half of the fitted maximal effect. The method, boiled down: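 In quantitative high-throughput format, 3T3 Gli1-Luc cells were exposed to compounds for 24hr and multiplexed for viability using CellTiter-Fluor, incubated 1hr at 37C before the fluorescence read.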

Test [6] can be described thus: qHTS assay to identify small molecule antagonists of the sonic hedgehog signaling (Shh) pathway - cell viability counter screen (AID 1259367). Further: nearly all actives have a fitted effect of over 55% in size. Further: potency means the concentration at half of the fitted maximal effect. The method, boiled down: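 Using CellTiter-Fluor, viability of Gli1-Luc reporter 3T3 cells is read by fluorescence in the wells used for the Shh luciferase assay. Treatment lasts 23 hr with conditioned medium, then reagent 1 hr at 37C.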

The nature of test [7]: qHTS assay to identify small molecule agonists of the sonic hedgehog signaling (Shh) pathway (AID 1259368; calls by dose curve;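 further: NIH/3T3-derived 3T3Gli1-Luc cells carrying a stable Gli1-driven firefly luciferase reporter; series mostly up to about 92 µM; nearly all actives have a fitted effect of over 15% in size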). The method, boiled down:
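3T3Gli1-Luc (NIH/3T3 clone, stable Gli1-Luc); 4 hr pre-incubation, then cpd in DMSO 24 hr, 37 C/5% CO2; luciferase reagent 30 min RT; luminescence.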

Test [8] can be described thus: qHTS assay to identify small molecule phospholipidosis (PLD) inducers (AID 1259344; active means well fitted curve in the direction sought with a large enough effect; an effect the other way counts as inactive or inconclusive; further: potency means the concentration at half of the fitted maximal effect). The method, boiled down:
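Fluorescent phospholipid staining (LipidTOX Red) measured by automated microscopy in fixed HepG2 cells after 24 h treatment; nuclei counterstained with Hoechst 33342; amiodarone as reference inducer.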

Test [9] in a line: qHTS assay to identify small molecule HDAC inhibitors - cell viability counter screen (AID 1259365). Further: nearly all actives have a fitted effect of over 50% in size. Further: potency means the concentration at half of the fitted maximal effect. On activity change, negative = cytotoxicity: series mostly up to about 92 µM. The method, boiled down:
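Measured quantity is CellTiter-Glo luminescence from wild-type HCT-116 cells after compound incubation of 2hr at 37C, 5% CO2; reagent developed 30min at room temperature.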
On the % scale 0 is the no-effect control and ±100 the full control effect.

Sequence of Estrogen receptor (Homo sapiens) (P03372 whole entry, looked up): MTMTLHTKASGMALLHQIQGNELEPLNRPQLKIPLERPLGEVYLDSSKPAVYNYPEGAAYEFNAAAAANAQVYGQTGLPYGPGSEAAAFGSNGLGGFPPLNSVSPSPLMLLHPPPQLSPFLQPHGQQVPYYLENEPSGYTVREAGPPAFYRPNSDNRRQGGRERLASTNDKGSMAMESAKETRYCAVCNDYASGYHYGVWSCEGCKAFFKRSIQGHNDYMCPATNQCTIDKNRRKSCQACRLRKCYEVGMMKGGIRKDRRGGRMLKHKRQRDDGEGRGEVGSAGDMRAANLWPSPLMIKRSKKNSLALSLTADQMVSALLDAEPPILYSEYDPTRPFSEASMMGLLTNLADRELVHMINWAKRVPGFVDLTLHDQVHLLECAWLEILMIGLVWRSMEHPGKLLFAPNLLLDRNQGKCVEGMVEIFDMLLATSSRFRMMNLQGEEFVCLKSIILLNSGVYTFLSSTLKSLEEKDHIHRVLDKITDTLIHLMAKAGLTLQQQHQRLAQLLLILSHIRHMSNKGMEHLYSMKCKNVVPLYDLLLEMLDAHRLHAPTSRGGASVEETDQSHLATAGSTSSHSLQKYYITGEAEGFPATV

For the molecule `O=C(Nc1ccc2c(O)c(N=Nc3ccc(N=Nc4ccc(S(=O)(=O)O)cc4)cc3)c(S(=O)(=O)O)cc2c1)c1ccccc1`, the Potency is 12.2 µM (active) in test [1]; 27.3 µM (active) in [2]; 27.3 µM (active) in test [3]; 10.9 µM (active) in test [5]; 21.7 µM (active) in test [6]. The Potency result in test [4] and in test [7] was “inactive” each time.

As to `C#C[C@]1(OC(C)=O)CC[C@H]2[C@@H]3CCC4=C[C@@H](OC(C)=O)CC[C@@H]4[C@H]3CC[C@@]21C`, the Potency result in test [1], in test [2], in [4], in test [9], in [5] and in [6] was “inactive” throughout. For the same molecule, the Potency entry in test [7] was “inactive”. Moreover, the Potency in test [8] was 10 µM (active).

Turning to `c1ccc(SSc2ccccc2)cc1`, the Potency entry in test [1], in test [2], in test [3], in test [4], in test [9] and in [6] was “inactive” throughout.

Take `COC(=O)C1=C(C)NC(C)=C(C(=O)OCCN2CCN(C(c3ccccc3)c3ccccc3)CC2)C1c1cccc([N+](=O)[O-])c1` (stereo unspecified): the Potency result in test [1], in [2], in test [8], in [4], in [9] and in [7] was “inactive” each time.

Take `O=c1c(O)c(-c2ccc(O)cc2O)oc2cc(O)cc(O)c12`: the Potency entry in [1], in test [2], in test [3], in test [9], in test [5] and in test [7] was “inactive” each time. Moreover, the Potency in test [6] is 45.7 µM (active).

On to `C[C@@H](O)[C@H](N)C(=O)O`, for which the results for the activity change, negative = cytotoxicity in test [1] and in test [9] were -3.81% [at 19 µM] and -2.68% [at 19 µM], respectively. Moreover, the viability change, negative = cytotoxic in test [2] was 0.742% [at 19 µM]; in test [5], 6.05% [at 19 µM]; in test [6], 3.97% [at 19 µM]. In test [8], the Potency result was “inactive”. In test [4], the activity change, negative = inhibition is -3.34% [at 19 µM]. Also, in test [7], the activity change was 0.344% [at 18.9 µM, active compounds read high].

As to `O=C1C(c2[nH]c3ccc(S(=O)(=O)O)cc3c2O)=Nc2ccc(S(=O)(=O)O)cc21`, the Potency result in test [1], in test [2], in test [8], in test [6] and in test [7] was “inactive” each time. Besides, in test [4], the Potency was 54.5 µM (active).

In the case of `CN(C)C(=O)COC(=O)Cc1ccc(OC(=O)c2ccc(N=C(N)N)cc2)cc1`, the Potency result in test [1], in [2], in [8], in [9], in [6] and in [7] was “inactive” throughout. Besides, in [4], the Potency was 0.0376 µM (active).

Regarding `Cc1cc(-n2nc3ccc(Cl)cc3n2)c(O)c(C(C)(C)C)c1`, the Potency result in test [1], in test [2], in [8], in test [4], in test [9] and in test [5] was “inactive” each time. The Potency entry in test [6] and in [7] was “inactive” each time.

`Cc1nc2n(c(=O)c1CCN1CCC(c3noc4cc(F)ccc34)CC1)CCCC2`: the Potency result in test [1], in test [2], in test [8], in test [4], in test [9] and in test [5] was “inactive” each time. For the same molecule, the Potency result in test [6] and in test [7] was “inactive” each time.

On to `CC(N=C(NC#N)Nc1ccncc1)C(C)(C)C` (stereo unspecified), for which the Potency entry in test [1], in [2], in test [8], in [4], in test [9] and in test [5] was “inactive” each time. Also, the Potency entry in [6] and in test [7] was “inactive” in each case.

`CCc1oc2ccccc2c1C(=O)c1cc(I)c(O)c(I)c1`: the Potency entry in test [1], in test [2], in test [8], in [4], in [9] and in [5] was “inactive” each time. In addition, the Potency entry in test [6] and in [7] was “inactive” each time.

As to `Nc1ccc(Oc2ccc(Cl)cc2)cc1`, the Potency result in test [1], in test [2], in test [4], in test [9], in test [5] and in test [6] was “inactive” each time. The Potency entry in test [7] was “inactive”.

Consider `O=C(O)c1cc(O)c2ccccc2c1O`, for which the Potency in test [1] was 34.4 µM (active); in test [2] it was 54.5 µM (active); in [3] it was 27.3 µM (active); in [9] it was 21.7 µM (active); in test [5], 9.69 µM (active); in test [6], 13.7 µM (active).

`CCCC(=O)OCCc1ccccc1`: the Potency entry in test [1], in [2], in [4], in [9], in [5] and in [6] was “inactive” throughout. Moreover, the Potency entry in test [7] is “inactive”.

For the molecule `NC[C@H]1O[C@H](O[C@H]2[C@H](O[C@@H]3O[C@H](CO)[C@@H](O)[C@H]3O)C(O)[C@H](N)C[C@@H]2N)[C@H](N)[C@@H](O)[C@@H]1O` (stereo partly specified), the activity change, negative = cytotoxicity in test [1] is 2.08% [at 8.39 µM]; in test [9] it was -0.0056% [at 8.39 µM]. The viability change, negative = cytotoxic in test [2] is 2.91% [at 8.39 µM]; in [6], -1.51% [at 8.39 µM]. The Potency result in test [8] is “inactive”. Besides, the activity change, negative = inhibition in test [4] is -0.407% [at 8.39 µM]. The activity change in test [7] is -1.1% [at 8.39 µM, active compounds read high].

With `O=C(O)CN(CCN(CC(=O)O)CC(=O)O)CC(=O)O`, the activity change, negative = cytotoxicity is -6% [at 3.27 µM] in test [1] and 0.173% [at 3.27 µM] in test [9]. Also, the viability change, negative = cytotoxic in test [2] is 4.5% [at 3.26 µM]; in test [5] it was 3.2% [at 3.27 µM]; in test [6], -2.72% [at 3.27 µM]. In addition, in test [8], the Potency entry is “inactive”. Also, in test [4], the activity change, negative = inhibition is 2.84% [at 3.27 µM].

`Nc1nc(N)nc(-c2cc(Cl)ccc2Cl)n1`: the Potency result in test [1], in test [2], in test [8], in test [4], in test [9] and in test [5] was “inactive” in each case. The Potency result in test [7] was “inactive”.

As for `CCO[C@@H]1O[C@H](C(COCc2ccccc2)OCc2ccccc2)[C@H](OCc2ccccc2)[C@H]1O` (stereo partly specified), the Potency entry in test [1], in test [2], in [8], in test [4], in [9] and in test [5] was “inactive” each time. Also, the Potency result in test [6] and in [7] was “inactive” in each case.

For the molecule `Fc1ccc(C(c2ccc(F)cc2)N2CCNCC2)cc1`, the Potency result in test [1], in [2], in test [3], in test [4], in test [9] and in test [7] was “inactive” each time.

`CCO[Si](OCC)(OCC)OCC`: the Potency entry in test [1], in test [2], in test [3], in test [4], in test [9] and in test [6] was “inactive” in each case. Also, in [7], the Potency result was “inactive”.

For the molecule `C=CC(C)(CCC=C(C)C)OC=O` (stereo unspecified), the Potency result in test [1], in test [2], in [3], in test [4], in [9] and in [6] was “inactive” throughout. Also, the Potency result in test [7] was “inactive”.
